This passage reports binding signal results from article PMC7862700, “An all-to-all approach to the identification of sequence-specific readers for epigenetic DNA modifications on cytosine”.

Assay in all cases: DAPPL (digital affinity profiling via proximity ligation, sequencing); 10 mM Tris-HCl pH 7.5, 50 mM NaCl, 1 mM DTT, 4% glycerol, room temperature, 30 min; GST-TFs on glutathione beads, 16-mer random dsDNA library, 0.1% formaldehyde crosslink after washing; high values mean tight binding
One experiment deals with T1, FEV (Homo sapiens, UniProt Q99581 1-238).
T1 sequence: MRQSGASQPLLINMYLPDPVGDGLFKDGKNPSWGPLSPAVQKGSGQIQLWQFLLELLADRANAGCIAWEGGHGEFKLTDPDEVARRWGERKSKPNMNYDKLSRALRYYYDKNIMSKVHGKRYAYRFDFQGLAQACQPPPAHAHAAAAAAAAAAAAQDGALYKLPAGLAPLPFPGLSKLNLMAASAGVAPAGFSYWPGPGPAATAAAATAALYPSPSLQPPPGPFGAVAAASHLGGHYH
The conditions noted are these: protein: recombinant; tags: N-terminal GST; dsDNA, one strand shown. An outline of the steps:
(§1)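 Human transcription factors fused to GST were expressed in yeast, captured on glutathione beads, given DNA barcodes and pooled with a GST-only negative control. Pools were incubated with 200 nmole of a 16-mer random double-stranded DNA library in Tris/NaCl/DTT/glycerol buffer at room temperature for 30 min. They were then washed, crosslinked with 0.1% formaldehyde, proximity-ligated (BsaI/T4 ligase, 1 h, 37 °C), PCR-amplified and sequenced on an Illumina NextSeq500. Binding signal is each 6-mer's read frequency for a factor divided by its frequency for the GST control.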

For a further experiment, the target named is ETV5 (Homo sapiens, UniProt P41161 1-510). The conditions noted are these: protein: recombinant; tags: N-terminal GST; dsDNA, one strand shown. In short, it runs like this: as §1
ETV5, sequence (P41161 whole entry): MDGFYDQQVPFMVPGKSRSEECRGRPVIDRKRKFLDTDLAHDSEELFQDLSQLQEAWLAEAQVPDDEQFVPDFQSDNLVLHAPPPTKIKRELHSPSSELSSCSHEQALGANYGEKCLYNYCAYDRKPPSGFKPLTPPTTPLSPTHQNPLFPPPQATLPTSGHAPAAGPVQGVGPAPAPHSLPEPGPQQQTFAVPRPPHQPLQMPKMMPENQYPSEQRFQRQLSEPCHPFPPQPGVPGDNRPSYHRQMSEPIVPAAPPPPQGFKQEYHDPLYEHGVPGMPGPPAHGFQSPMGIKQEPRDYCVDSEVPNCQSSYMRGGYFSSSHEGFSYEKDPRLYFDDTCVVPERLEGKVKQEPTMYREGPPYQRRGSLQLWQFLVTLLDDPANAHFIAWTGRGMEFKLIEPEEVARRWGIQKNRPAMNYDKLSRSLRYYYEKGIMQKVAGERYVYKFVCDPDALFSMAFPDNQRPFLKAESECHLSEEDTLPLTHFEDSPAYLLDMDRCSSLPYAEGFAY
The target in another experiment is HSF1 (Homo sapiens, UniProt Q00613 1-529). The conditions noted are these: protein: recombinant; tags: N-terminal GST; chain copies: 3; dsDNA, one strand shown. An outline of the steps: as §1
HSF1, sequence (Q00613 whole entry): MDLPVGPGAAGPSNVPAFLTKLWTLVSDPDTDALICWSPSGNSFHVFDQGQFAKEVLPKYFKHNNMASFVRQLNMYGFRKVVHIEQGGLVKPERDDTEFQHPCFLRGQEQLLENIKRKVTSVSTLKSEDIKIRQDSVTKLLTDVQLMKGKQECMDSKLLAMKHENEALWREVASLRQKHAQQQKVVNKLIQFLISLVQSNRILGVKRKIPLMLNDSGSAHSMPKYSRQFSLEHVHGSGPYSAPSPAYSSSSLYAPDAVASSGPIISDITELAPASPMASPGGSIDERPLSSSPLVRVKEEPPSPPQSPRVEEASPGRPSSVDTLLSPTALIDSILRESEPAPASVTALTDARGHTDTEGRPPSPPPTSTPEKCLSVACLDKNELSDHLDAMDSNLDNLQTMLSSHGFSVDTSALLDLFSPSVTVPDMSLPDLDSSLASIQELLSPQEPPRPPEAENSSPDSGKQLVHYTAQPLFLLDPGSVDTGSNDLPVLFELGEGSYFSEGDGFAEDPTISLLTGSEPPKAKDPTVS
Another experiment concerns the target T2, SPIC (Homo sapiens, UniProt Q8N5J4 1-248).
T2 sequence: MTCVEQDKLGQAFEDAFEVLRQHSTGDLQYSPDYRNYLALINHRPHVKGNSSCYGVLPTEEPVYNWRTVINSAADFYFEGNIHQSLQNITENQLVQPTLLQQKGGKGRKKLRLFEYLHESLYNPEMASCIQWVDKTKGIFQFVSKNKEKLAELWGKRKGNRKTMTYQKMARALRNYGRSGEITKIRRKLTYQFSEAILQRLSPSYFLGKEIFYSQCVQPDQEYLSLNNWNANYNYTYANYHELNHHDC
The following applies: protein: recombinant; tags: N-terminal GST; dsDNA, one strand shown. In short, it runs like this: as §1

The target in another experiment is ELF4 (Homo sapiens, UniProt Q99607 1-663). The following applies: protein: recombinant; tags: N-terminal GST; dsDNA, one strand shown. An outline of the steps: as §1
ELF4, sequence (Q99607 whole entry): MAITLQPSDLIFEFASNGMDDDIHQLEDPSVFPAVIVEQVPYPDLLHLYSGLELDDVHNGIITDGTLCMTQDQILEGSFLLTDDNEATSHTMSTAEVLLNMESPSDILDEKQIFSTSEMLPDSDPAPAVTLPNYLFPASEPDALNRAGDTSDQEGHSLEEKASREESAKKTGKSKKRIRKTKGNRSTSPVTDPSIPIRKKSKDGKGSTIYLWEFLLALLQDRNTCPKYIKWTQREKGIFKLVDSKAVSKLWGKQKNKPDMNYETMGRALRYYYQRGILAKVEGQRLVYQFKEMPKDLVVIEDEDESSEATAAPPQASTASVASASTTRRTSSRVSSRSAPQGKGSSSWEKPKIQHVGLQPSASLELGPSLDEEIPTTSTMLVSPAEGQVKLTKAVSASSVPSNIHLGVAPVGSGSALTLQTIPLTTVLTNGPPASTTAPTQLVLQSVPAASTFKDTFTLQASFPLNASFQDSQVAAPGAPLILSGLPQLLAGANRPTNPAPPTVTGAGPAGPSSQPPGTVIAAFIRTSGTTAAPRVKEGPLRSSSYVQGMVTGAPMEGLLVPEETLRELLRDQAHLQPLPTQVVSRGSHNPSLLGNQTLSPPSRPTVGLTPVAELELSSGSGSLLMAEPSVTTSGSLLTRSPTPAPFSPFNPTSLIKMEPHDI
For the next experiment, the target named is T3, ELK4 (Homo sapiens, UniProt P28324-2 1-405).
T3 sequence: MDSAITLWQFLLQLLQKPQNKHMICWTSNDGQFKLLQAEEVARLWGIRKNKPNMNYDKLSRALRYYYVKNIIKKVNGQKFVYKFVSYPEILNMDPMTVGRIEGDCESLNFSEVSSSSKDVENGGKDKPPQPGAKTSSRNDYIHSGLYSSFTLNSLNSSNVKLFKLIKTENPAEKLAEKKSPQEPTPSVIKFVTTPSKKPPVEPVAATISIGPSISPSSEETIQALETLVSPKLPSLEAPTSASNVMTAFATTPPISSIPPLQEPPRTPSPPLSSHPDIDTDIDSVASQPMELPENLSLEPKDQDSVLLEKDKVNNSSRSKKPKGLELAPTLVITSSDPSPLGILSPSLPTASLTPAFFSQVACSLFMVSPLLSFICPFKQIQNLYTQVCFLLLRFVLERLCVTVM
The conditions noted are these: protein: recombinant; tags: N-terminal GST; dsDNA, one strand shown. In short, it runs like this: as §1

Another experiment concerns the target T4, ETV2 (Homo sapiens, UniProt O00321 1-342).
T4 sequence: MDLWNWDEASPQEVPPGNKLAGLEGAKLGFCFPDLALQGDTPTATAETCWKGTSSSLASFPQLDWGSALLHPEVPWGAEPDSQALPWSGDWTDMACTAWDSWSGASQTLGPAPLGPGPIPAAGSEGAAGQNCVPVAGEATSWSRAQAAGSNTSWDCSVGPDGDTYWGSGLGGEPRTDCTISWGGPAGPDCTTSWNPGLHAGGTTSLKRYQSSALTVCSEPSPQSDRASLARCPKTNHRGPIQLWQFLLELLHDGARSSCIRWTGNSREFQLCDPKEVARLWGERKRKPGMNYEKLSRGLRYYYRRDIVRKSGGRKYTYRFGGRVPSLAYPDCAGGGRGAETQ
The conditions noted are these: protein: recombinant; tags: N-terminal GST; dsDNA, one strand shown. An outline of the steps: as §1

The target of another experiment is T5, ELF3 (Homo sapiens, UniProt P78545 1-371).
T5 sequence: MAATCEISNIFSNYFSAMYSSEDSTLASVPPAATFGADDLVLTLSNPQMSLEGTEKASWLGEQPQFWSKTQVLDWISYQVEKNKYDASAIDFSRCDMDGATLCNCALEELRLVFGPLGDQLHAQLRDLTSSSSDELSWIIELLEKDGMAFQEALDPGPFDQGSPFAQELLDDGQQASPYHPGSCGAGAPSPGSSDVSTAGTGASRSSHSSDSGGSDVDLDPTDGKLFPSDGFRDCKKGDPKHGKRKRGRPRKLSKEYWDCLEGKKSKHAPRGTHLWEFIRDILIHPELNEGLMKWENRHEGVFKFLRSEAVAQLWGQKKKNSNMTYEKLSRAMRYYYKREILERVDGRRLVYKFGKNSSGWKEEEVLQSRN
The following applies: protein: recombinant; tags: N-terminal GST; dsDNA, one strand shown. An outline of the steps:
as §1

The target of the next experiment is CRX (Homo sapiens, UniProt O43186 1-299). The conditions noted are these: protein: recombinant; tags: N-terminal GST; dsDNA, one strand shown. In short, it runs like this:
as §1

In the next experiment the target is ETV1 (Homo sapiens, UniProt P50549 1-477). The conditions noted are these: protein: recombinant; tags: N-terminal GST; dsDNA, one strand shown. An outline of the steps: as §1
ETV1, sequence (P50549 whole entry): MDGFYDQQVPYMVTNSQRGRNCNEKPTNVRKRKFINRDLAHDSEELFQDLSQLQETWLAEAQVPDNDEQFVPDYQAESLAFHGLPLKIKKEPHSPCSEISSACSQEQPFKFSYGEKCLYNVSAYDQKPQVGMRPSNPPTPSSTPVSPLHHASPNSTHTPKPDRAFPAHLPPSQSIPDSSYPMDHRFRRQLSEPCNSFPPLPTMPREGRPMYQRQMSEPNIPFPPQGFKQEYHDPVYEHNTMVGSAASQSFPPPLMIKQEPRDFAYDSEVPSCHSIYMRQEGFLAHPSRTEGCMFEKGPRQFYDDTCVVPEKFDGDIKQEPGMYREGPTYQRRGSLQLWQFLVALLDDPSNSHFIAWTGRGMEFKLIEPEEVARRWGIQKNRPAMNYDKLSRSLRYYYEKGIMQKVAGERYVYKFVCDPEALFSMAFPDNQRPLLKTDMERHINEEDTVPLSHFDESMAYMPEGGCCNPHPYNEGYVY
A further experiment addresses T6, ERF (Homo sapiens, UniProt P50548 1-548).
T6 sequence: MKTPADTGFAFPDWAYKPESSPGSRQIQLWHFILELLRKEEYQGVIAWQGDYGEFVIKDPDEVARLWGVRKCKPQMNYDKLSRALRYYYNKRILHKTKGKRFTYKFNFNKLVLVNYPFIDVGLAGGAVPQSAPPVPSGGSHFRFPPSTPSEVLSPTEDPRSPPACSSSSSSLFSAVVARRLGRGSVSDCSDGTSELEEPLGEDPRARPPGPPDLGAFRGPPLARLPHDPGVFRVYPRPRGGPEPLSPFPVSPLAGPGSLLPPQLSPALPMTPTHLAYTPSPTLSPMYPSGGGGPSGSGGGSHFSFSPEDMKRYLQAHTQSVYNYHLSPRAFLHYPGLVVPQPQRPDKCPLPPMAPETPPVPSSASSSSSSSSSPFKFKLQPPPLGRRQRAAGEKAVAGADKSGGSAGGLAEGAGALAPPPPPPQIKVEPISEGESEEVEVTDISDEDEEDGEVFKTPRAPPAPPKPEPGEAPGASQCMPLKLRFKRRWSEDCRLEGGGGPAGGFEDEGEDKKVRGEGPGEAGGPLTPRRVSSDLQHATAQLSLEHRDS
The conditions noted are these: protein: recombinant; tags: N-terminal GST; dsDNA, one strand shown. In short, it runs like this:
as §1

A further experiment has as its target T7, ETV3L (Homo sapiens, UniProt Q6ZN32 1-361).
T7 sequence: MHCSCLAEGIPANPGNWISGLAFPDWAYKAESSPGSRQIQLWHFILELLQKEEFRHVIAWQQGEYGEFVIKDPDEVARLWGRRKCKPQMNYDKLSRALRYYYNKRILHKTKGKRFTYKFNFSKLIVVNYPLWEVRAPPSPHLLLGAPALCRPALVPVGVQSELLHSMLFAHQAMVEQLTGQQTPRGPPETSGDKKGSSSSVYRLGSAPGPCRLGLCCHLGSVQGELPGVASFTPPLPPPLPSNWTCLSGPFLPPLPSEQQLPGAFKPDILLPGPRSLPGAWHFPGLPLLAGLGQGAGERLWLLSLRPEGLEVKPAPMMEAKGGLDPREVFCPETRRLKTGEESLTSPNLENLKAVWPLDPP
The following applies: protein: recombinant; tags: N-terminal GST; dsDNA, one strand shown. An outline of the steps: as §1

The next experiment deals with T8, ETS2 (Homo sapiens, UniProt P15036 1-469).
T8 sequence: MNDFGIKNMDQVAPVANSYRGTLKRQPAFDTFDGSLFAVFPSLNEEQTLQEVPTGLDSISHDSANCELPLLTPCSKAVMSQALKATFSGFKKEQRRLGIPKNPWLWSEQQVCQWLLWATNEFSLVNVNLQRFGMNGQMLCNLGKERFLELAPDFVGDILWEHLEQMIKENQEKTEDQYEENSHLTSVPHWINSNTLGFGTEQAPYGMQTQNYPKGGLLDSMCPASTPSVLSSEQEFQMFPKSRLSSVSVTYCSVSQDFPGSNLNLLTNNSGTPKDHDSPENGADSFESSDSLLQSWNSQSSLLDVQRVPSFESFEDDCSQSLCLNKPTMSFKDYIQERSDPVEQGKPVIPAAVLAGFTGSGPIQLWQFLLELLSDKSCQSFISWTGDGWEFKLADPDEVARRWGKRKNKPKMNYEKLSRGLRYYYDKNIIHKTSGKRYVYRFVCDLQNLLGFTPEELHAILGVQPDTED
The following applies: protein: recombinant; tags: N-terminal GST; dsDNA, one strand shown. An outline of the steps:
as §1

In another experiment the target is T9, SPDEF (Homo sapiens, UniProt O95238 1-335).
T9 sequence: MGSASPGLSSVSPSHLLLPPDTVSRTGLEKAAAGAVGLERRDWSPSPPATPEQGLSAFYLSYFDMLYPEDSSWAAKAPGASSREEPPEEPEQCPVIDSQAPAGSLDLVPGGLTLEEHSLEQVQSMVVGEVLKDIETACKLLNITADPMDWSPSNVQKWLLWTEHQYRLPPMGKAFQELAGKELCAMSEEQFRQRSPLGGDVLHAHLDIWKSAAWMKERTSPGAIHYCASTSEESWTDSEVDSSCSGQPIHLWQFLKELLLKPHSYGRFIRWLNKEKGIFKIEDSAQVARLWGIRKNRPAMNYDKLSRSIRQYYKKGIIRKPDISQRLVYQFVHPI
The conditions noted are these: protein: recombinant; tags: N-terminal GST; dsDNA, one strand shown. An outline of the steps:
as §1

For the next experiment, the target named is T10, ETV7 (Homo sapiens, UniProt Q9Y603 1-341).
T10 sequence: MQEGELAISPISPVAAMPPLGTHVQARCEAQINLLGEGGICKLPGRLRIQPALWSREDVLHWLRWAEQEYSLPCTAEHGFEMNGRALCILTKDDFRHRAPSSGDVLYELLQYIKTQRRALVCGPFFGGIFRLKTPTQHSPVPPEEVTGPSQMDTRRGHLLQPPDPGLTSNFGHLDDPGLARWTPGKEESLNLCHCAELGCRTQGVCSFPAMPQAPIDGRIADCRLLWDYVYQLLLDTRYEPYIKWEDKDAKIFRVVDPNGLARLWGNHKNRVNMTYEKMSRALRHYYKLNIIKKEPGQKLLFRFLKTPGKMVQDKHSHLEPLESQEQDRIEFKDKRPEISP
The conditions noted are these: protein: recombinant; tags: N-terminal GST; dsDNA, one strand shown. In short, it runs like this:
as §1

A further experiment has as its target T11, ELF5 (Homo sapiens, UniProt Q9UKW6-2 1-255).
T11 sequence: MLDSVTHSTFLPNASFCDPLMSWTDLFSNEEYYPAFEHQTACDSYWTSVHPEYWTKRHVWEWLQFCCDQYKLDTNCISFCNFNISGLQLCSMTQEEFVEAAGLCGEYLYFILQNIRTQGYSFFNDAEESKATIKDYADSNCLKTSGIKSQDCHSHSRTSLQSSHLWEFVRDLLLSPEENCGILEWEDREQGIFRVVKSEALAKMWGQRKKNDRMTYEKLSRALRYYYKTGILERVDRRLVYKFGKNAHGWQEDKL
The following applies: protein: recombinant; tags: N-terminal GST; dsDNA, one strand shown. An outline of the steps:
as §1

The target in a further experiment is T12, ETV3 (Homo sapiens, UniProt P41162-2 1-143).
T12 sequence: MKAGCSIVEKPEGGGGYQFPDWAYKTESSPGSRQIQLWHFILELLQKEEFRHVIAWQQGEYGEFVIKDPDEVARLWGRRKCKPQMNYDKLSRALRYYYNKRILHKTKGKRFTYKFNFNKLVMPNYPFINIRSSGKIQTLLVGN
The following applies: protein: recombinant; tags: N-terminal GST; dsDNA, one strand shown. In short, it runs like this: as §1

A further experiment deals with ETV6 (Homo sapiens, UniProt P41212 1-452). The following applies: protein: recombinant; tags: N-terminal GST; dsDNA, one strand shown. An outline of the steps:
as §1

ETV6, sequence (P41212 whole entry): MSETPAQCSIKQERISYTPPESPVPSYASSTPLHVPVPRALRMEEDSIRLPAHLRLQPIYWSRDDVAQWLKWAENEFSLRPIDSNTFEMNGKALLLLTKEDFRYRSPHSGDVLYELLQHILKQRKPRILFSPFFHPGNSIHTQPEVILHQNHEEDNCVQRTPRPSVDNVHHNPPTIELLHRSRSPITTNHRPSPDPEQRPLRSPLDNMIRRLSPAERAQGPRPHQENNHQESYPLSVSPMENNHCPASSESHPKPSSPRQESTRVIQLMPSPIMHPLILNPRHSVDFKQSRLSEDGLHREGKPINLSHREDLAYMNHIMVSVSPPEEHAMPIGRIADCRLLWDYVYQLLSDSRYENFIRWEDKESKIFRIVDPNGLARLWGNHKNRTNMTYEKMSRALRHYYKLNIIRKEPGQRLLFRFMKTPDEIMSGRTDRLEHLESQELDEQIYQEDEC
CRX, sequence (O43186 whole entry): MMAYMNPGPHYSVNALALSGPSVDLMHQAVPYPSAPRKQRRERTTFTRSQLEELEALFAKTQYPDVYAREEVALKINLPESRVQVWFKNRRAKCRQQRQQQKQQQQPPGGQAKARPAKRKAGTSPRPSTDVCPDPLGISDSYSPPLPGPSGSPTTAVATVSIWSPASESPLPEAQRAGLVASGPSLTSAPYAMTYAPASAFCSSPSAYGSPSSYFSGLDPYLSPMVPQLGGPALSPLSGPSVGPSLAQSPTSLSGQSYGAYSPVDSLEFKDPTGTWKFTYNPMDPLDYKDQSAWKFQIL

ATGGTA: the binding signal with FEV was 1.17 fold enrichment (6-mer frequency, TF over GST control); with ETV5 it was 1.43 fold enrichment (6-mer frequency, TF over GST control); with HSF1, 1.21 fold enrichment (6-mer frequency, TF over GST control); with SPIC it was 1.31 fold enrichment (6-mer frequency, TF over GST control); with ELF4, 1.31 fold enrichment (6-mer frequency, TF over GST control); with ELK4 it was 1.49 fold enrichment (6-mer frequency, TF over GST control). Also, the binding signal is 1.45 fold enrichment (6-mer frequency, TF over GST control) with ETV2; 1.48 fold enrichment (6-mer frequency, TF over GST control) in the experiment with ELF3; 1.33 fold enrichment (6-mer frequency, TF over GST control) with CRX; 1.47 fold enrichment (6-mer frequency, TF over GST control) with ETV1; 1.38 fold enrichment (6-mer frequency, TF over GST control) with ERF; 1.35 fold enrichment (6-mer frequency, TF over GST control) with ETV3L. The binding signal with ETS2 was 1.37 fold enrichment (6-mer frequency, TF over GST control); with SPDEF it was 1.31 fold enrichment (6-mer frequency, TF over GST control); in the experiment with ETV7 it was 1.48 fold enrichment (6-mer frequency, TF over GST control); with ELF5 it was 1.39 fold enrichment (6-mer frequency, TF over GST control); with ETV3, 1.35 fold enrichment (6-mer frequency, TF over GST control); in the experiment with ETV6 it was 1.31 fold enrichment (6-mer frequency, TF over GST control).
